Source: PubChem BioAssay (several laboratories)
PAFAH1B3 inh: PAFAH1B3 enzyme inhibitors, primary screen, biochemical, fluorescence polarization, human | Platelet-activating factor acetylhydrolase IB subunit alpha1 (Homo sapiens), Q15102 | recombinant PAFAH1B3, FP-rhodamine probe | inhibition, % at 3.39 µM | 0.28% of 340,000 active;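 active = inhibition above the screen-wide average of all tested compounds plus 3 SD, cut at about 25% in these data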
Target sequence (Q15102 whole entry, looked up): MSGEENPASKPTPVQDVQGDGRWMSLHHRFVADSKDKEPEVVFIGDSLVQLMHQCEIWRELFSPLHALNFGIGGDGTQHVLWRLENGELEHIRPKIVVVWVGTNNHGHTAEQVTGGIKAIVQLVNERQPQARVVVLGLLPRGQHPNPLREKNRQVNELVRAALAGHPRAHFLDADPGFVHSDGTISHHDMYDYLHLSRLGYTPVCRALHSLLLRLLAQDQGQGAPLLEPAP
Pemphigus Ab inh: inhibitors of pemphigus antibody binding to DSG3, primary screen, biochemical, bead-based, flow cytometry, scFv-GFP; Desmoglein-3 (Homo sapiens), P32926; DSG3-coupled beads, scFv-anti-DSG3-GFP binding; stronger effect = lower value; binding (percent of control), % at 10 µM; 0.48% of 310,000 active;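 active = binding more than 3 SD below its plate's average and above zero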;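 also: hits lower antibody fragment binding to DSG3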
M18AAP inhibitor: PfM18AAP inhibitors, malaria aminopeptidase, primary screen, biochemical, QFRET, recombinant enzyme; M18 aspartyl aminopeptidase (Plasmodium falciparum 3D7); H-Glu-NHMec fluorogenic cleavage; inhibition, % at 7.35 µM; 1.2% of 290,000 active; AID 1822, 2009;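 active = inhibition above the campaign mean inhibition over all tested compounds plus 3 SD, cut at about 28% in these data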
PAFAH1B2 inh: PAFAH1B2 enzyme inhibitors, primary screen, biochemical, fluorescence polarization, human. inhibition, % at 3.39 µM. 1.2% of 340,000 active. recombinant PAFAH1B2, FP-rhodamine activity probe;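 active = inhibition above the mean of all tested compounds plus 3 SD, cut at about 24% in these data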
Target sequence (P68402 whole entry, looked up): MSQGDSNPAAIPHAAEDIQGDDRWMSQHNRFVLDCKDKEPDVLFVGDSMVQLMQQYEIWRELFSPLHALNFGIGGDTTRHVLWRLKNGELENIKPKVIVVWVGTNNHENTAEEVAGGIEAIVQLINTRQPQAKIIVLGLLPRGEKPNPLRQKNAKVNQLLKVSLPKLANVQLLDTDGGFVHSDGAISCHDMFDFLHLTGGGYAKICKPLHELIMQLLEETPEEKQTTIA
pPAFAH FP inh: pPAFAH enzyme inhibitors, primary screen, biochemical, fluorescence polarization, human; Platelet-activating factor acetylhydrolase (Homo sapiens), Q13093; recombinant pPAFAH, FP-rhodamine probe fluorescence polarization; inhibition, % at 3.39 µM; 1.5% of 330,000 active;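 active = inhibition above the mean inhibition across the screen plus 3 SD, cut at about 25% in these data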;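 also: inhibitors block binding of the rhodamine activity-based probe so polarization drops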
PAFAH2 FP inh: PAFAH2 enzyme inhibitors, primary screen, biochemical, fluorescence polarization, human | AID 492956, 2010 | 0.99% of 340,000 active | recombinant PAFAH2, FP-rhodamine activity probe | inhibition, % at 3.39 µM;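 active = inhibition above the mean over all tested compounds plus 3 SD, cut at about 30% in these data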;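 also: inhibitors block probe labeling of enzyme so polarization drops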
Hits are given with their value; - = inactive; . = not tested or not shown. The list is not random: actives were taken first. Their share in the collection is about 3.8%.

SMILES	PAFAH1B3 inh	Pemphigus Ab inh	M18AAP inhibitor	PAFAH1B2 inh	pPAFAH FP inh	PAFAH2 FP inh
Cc1nc(SCCc2ccccc2)[nH]c(=O)c1C	-	-	-	-	27	-
CC(=O)Nc1ccc(S(=O)(=O)NNC(=O)COc2cc(C)ccc2C(C)C)cc1	-	-	-	-	-	-
COc1cc2nc(CN3CCN(S(=O)(=O)c4ccccc4[N+](=O)[O-])CC3)[nH]c(=O)c2cc1OC	.	-	.	.	.	.
COc1cccc(-c2ccc(C3=CC(=O)CC(C)(C)C3=O)cc2)c1OC	.	-	.	.	.	.
COCCCNC(=O)CSc1ccsc1[N+](=O)[O-]	-	-	-	-	-	-
CCN(CC)c1ccc(/C=C2\SC(=O)N(C(C)C)C2=O)o1	.	-	-	.	-	.
COC(=O)c1ccccc1NC(=O)COC(=O)c1ccc(C)c(NC(=O)c2ccco2)c1	-	-	-	-	-	-
O=c1[nH]c(C2CCN(S(=O)(=O)c3ccccc3F)CC2)nc2c1nnn2Cc1ccc(OC(F)(F)F)cc1	-	.	-	26	-	-
O=C(Nc1cc(S(=O)(=O)N2CCCCC2)ccc1Cl)c1ccccc1NS(=O)(=O)c1ccc(F)cc1	-	-	-	30	-	-
Cc1ccc(CN2CCN(C(=O)c3ccncc3)CC2)cc1	-	62	-	-	-	-
COc1ccc(-n2cnnc2SCC(=O)NC2CC2)cc1	.	-	.	.	.	.
CCN(C(=O)CCN1C(=O)/C(=C/c2ccccc2)SC1=S)C1CCS(=O)(=O)C1 (centres undefined)	-	.	-	-	-	-
Cc1cc[n+](-c2[nH]c(=O)sc2/C=N/N=C(\[O-])CCn2c3ccccc3c3ccccc32)cc1	.	-	-	.	31.6	.
COc1ccc2[nH]c(=O)c(CN(CC3CCCO3)S(=O)(=O)c3ccccc3F)cc2c1 (centres undefined)	-	.	-	-	-	-
COc1ccccc1-c1c(C)nn2c(N3CCN(Cc4ccccc4)CC3)cc(C)nc12	-	-	-	-	28	-
CCCCn1c(SCC(=O)NC2CC2)nc2cc(C(=O)OC)ccc2c1=O	.	-	.	.	.	.
CC(OC(=O)C1=COCCO1)C(=O)NC1CCCC(C)C1C (centres undefined)	.	-	.	.	.	.
CCOC(=O)N1CCN(c2cccc(C)c2C)CC1	-	-	-	-	-	-
CCOc1ccc2oc(C(=O)OCC(=O)NC3CCCCC3)c(C)c2c1	-	-	.	-	26	61
CCc1ccc(/C=C2\SC(=S)N(CCCC(=O)N(CCO)c3ccccc3)C2=O)cc1	.	-	.	.	.	.
CCCCNc1c(-c2ccc(OC)c(SC3CCCCC3)c2)nc2cnccn12	-	-	.	-	33	-
Cc1noc(C)c1CSCC(=O)N(CC(C)C)c1c(N)n(Cc2ccccc2)c(=O)[nH]c1=O	-	-	.	-	-	-
CCN(C1CCCCC1)S(=O)(=O)c1ccc(S(=O)(=O)NCCc2ccncc2)cc1	-	-	-	25	-	-
CN(C)C(=S)Oc1ccccc1C1SCCS1	.	-	.	.	.	.
O=C1CCc2cc(S(=O)(=O)Nc3ccc(F)cc3)ccc2N1	-	-	.	-	29	-
SMILES	PAFAH1B3 inh	Pemphigus Ab inh	M18AAP inhibitor	PAFAH1B2 inh	pPAFAH FP inh	PAFAH2 FP inh
CC1=CC2=C(C=O)C(=O)C(C)(O)C(O)C2=CO1 (centres undefined)	.	-	.	.	.	.
Cc1ccc(C)c(N2CCN(C(=O)Cc3c(C(=O)O)[nH]c4ccc(Cl)cc34)CC2)c1	-	-	-	-	-	-
CN(CCCn1cnc2c(OCc3ccccc3)ncnc21)Cc1ccco1	.	-	.	.	.	.
N#Cc1cc(Sc2ccccn2)c(Sc2ccccn2)cc1C#N	-	73	-	-	-	-
CC1(C)C=Cc2c(c3c(c4c(=O)c(-c5ccc(O)cc5)coc24)OC(C)(C)CC3)O1	-	.	-	-	26	-
O=C1C(=O)N(CCCc2ccccc2)c2ccccc21	-	-	-	-	27	-
Cc1ccc(-c2nc(CS(=O)CC(=O)NCCC(C)C)c(C)o2)cc1 (centres undefined)	-	72	-	-	-	-
CCNC(=O)COC(=O)c1ccc(-n2nc(C)cc2C)cc1	-	-	-	-	-	-
COc1ccc(-c2nc(N)n(C(=O)c3ccccc3)n2)cc1	-	-	-	-	.	-
CN1CCN(CCC=C2c3ccccc3Sc3ccc(S(=O)(=O)N(C)C)cc32)CC1	-	-	.	-	28.0	-
Cc1ccccc1N(CC(=O)N1CCN(Cc2ccccc2)CC1)S(C)(=O)=O	.	-	.	.	.	.
NS(=O)(=O)c1ccc(N=Nc2ccc(O)c3ncccc23)cc1	-	-	-	-	27	-
Cc1ccc(-n2c(N)c(C#N)c(-c3ccccc3)c(C#N)c2=O)cc1	-	-	-	-	-	-
Cc1ccccc1NC(=O)COC(=O)Cc1ccsc1	-	-	-	-	27.2	-
CCc1ccc(C(=O)OCC(=O)NC2CCCC2)cc1	-	-	-	-	30	82
O=C1N[C@@H](Cc2c[nH]c3ccccc23)COC(=O)[C@H](Cc2ccc(F)cc2)C/C=C\C[C@H]1CC(=O)N(CCO)Cc1ccccc1	-	-	.	-	-	-
COc1ccc(Oc2nc(C)cc(C)c2S(C)(=O)=O)cc1	-	-	-	-	-	-
CC1=C(C(=O)N2CCOCC2)CC(CC(=O)NCc2ccco2)C(=O)N1Cc1ccc(C(C)(C)C)cc1 (centres undefined)	.	-	.	.	.	.
CCOCC(=O)Nc1c(C(=O)Nc2ccc3c(c2)OCCO3)oc2ccccc12	-	-	-	-	-	-
O=C(Nc1ccccc1)Nc1ccncc1	-	-	-	-	-	-
NC(=O)c1ncn([C@@H]2O[C@H](CNCc3cc(Cl)ccc3OCc3ccc(Cl)cc3)[C@@H](O)[C@H]2O)n1	-	-	.	28	.	-
Cc1c(NC(=O)COC(=O)c2ncc(Cl)c(Cl)c2Cl)c(=O)n(-c2ccccc2)n1C	-	-	.	-	-	-
O=C(/C=C\c1ccco1)NC(=S)Nc1ccccc1O	-	-	-	-	33	-
O=C1CCCN1c1ccc(S(=O)(=O)Oc2ccc(Cl)cc2)cc1[N+](=O)[O-]	-	-	-	69	-	-
CC(O)c1nc2ccccc2n1CCCc1ccccc1 (centres undefined)	-	-	-	-	33.9	-
